In the library only some 1.6% were active in any assay of this set; here they are far more common.
HTR5A ag – HTR5A agonism, opioid heterodimer counter-screen; AID 504692; HTR5A agonist assay, luminescence, cell-based; activation, % at 9.3 µM; P47898; hit rate 0.61% among 340,000; in the data active = activation mostly above about 9.5%, no sharp cut-off; inactive = mostly below about 7.6%
Target sequence (P47898 whole entry, looked up): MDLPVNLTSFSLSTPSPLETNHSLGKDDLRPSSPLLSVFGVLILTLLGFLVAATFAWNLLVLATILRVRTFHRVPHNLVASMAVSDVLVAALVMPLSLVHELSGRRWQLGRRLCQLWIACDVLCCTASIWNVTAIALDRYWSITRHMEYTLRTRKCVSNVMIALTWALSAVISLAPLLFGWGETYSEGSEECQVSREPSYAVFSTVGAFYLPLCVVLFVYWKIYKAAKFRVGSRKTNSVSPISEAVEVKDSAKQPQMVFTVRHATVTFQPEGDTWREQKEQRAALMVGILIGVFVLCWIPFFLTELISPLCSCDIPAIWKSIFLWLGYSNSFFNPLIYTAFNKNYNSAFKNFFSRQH
OPRM1-OPRD1 inv – inverse agonists of human mu-delta opioid receptor heterodimerization. inhibition, % at 9.3 µM. AID 504357. cell-based MOR-DOR heterodimer luminescence, inverse agonism. P35372+P41143. hit rate 0.21% among 340,000; in the data active = inhibition above about 22%, passing the limit was not always enough
PolyA inhibitor – yeast polyadenylation inhibition. S. cerevisiae SKY197-pL101 polyadenylation reporter, beta-gal luminescence; efflux-impaired pdr1/pdr3 knockout yeast; score 100 = 6 SD above DMSO. activity score, % at 12 µM. hit rate 0.02% among 300,000. AID 1875;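 active = lowest replicate activity score at least 50, where 100 means six control SD above control mean; inconclusive = lowest score under 50 but half or more replicates reach 50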;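 also: yeast exposed to compound for 9 h at 30 °C; higher score means more reporter readthrough which indicates perturbed polyadenylation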
MOR-DOR ag – agonists of human mu-delta opioid receptor heterodimerization | P35372+P41143 | cells, OPRM1-OPRD1 heterodimerization, luminescence | activation, % at 9.3 µM | hit rate 0.3% among 340,000 | AID 504326; in the data active = activation above about 18%
HTR5A inv ag – counter-screen for OPRM1-OPRD1 inverse agonists: human HTR5A inverse agonism. P47898. HTR5A cell line, luminescence. inhibition, % at 9.3 µM. hit rate 0.083% among 340,000. AID 504634; in the data active = inhibition mostly above about 23%, no sharp cut-off; inactive = mostly below about 18%
NALP1 yeast inh – blocks the NALP1 inflammasome reconstituted in yeast | S. cerevisiae NALP1/ASC/caspase-1 growth, X-gal OD620, 72 h | AID 2071 | inhibition, % at 10 µM | hit rate 0.61% among 280,000; in the data active = inhibition mostly above about 24%, no sharp cut-off; inactive = mostly below about 32%
Numbers stand for hits; n = inactive; u = inconclusive; x = not tested or not shown.

SMILES	HTR5A ag	OPRM1-OPRD1 inv	PolyA inhibitor	MOR-DOR ag	HTR5A inv ag	NALP1 yeast inh
COc1ccc(CNC(=O)Cn2c(=O)oc3ccccc32)cc1OC	n	n	x	n	n	43
O=c1oc2ccccc2nc1/C=C(\O)c1ccccc1	x	x	n	x	x	x
Cc1ccc(NC(=O)CSc2nnc(C3CC3)n2CC2CCCO2)cc1C (stereo unspecified)	n	n	n	n	n	n
CN(C)S(=O)(=O)c1cccc(NC(=O)c2ccc(NS(=O)(=O)c3cccs3)cc2)c1	n	n	x	n	n	x
O=C(c1ccc(-c2cccc(C(F)(F)F)c2)o1)N1CCCC(C(F)(F)F)C1 (stereo unspecified)	11	n	n	n	n	x
O=C(Nc1ccc(NC(=O)c2ccc(Cl)c(S(=O)(=O)N3CCOCC3)c2)cc1)c1ccccc1	n	n	n	n	n	n
CC1=C(C(=O)OCC2CCCO2)C(c2ccc(F)cc2)NC(=O)N1 (stereo unspecified)	n	n	x	n	n	41
COC(=O)C(NS(=O)(=O)c1ccccc1Br)C(C)C (stereo unspecified)	14	n	n	n	n	n
O=C(COC(=O)CNC(=O)c1ccco1)Nc1ncc(Cl)cc1Cl	n	n	x	n	n	x
COc1ccccc1N(C(=O)c1ccco1)C(C(=O)NC1CCCC1)c1ccc(N2CCOCC2)cc1 (stereo unspecified)	n	n	n	n	n	n
CCN(CC)CCNC(=O)c1ccc(NC(=O)c2ccc(F)cc2)cc1	n	n	n	n	n	n
CC(C)(C)c1cc(CCC(=O)NNC(=S)NC(=O)c2ccccc2)cc(C(C)(C)C)c1O	n	68	n	n	82	n
O=C(COC(=O)Cc1ccc(S(=O)(=O)N2CCOCC2)s1)NCc1ccc(Cl)cc1	n	n	56	n	n	n
Cc1cc(C)cc(N(CC(=O)NCC2CCCO2)C(=O)CN2C(=O)COc3ccccc32)c1 (stereo unspecified)	n	n	n	n	n	23
Cc1nc2c(O)cccc2cc1CO	n	n	n	n	n	36
CC1=C(C(=O)OC(C)C)C(c2ccc3c(c2)OCO3)NC(=O)N1 (stereo unspecified)	n	n	n	n	n	n
CSc1cccc(NC(=O)CNC(=O)c2ccc3c(c2)OCO3)c1	10	n	n	n	n	x
NC(=O)c1c(NC(=O)CN2C(=O)NC(Cc3ccccc3)C2=O)sc2c1CCC2 (stereo unspecified)	n	n	n	n	n	42
COc1ccccc1N1C(=O)CC(Sc2n[nH]c(-c3cccc(C)c3)n2)C1=O (stereo unspecified)	n	n	n	n	n	73
O=[N+]([O-])CC(c1ccc(F)cc1)c1c[nH]c2ccccc12 (stereo unspecified)	n	n	n	n	n	n
O=C1CCC(C(=O)N2CCN(c3ccccc3)CC2)CN1CC1CCCCC1 (stereo unspecified)	n	n	n	n	n	n
CC(=O)Nc1ccc(NC(=O)CCCN2C(=O)c3ccccc3C2=O)cc1	9.8	n	n	n	n	n
COc1ccc(NC(=O)/C(=C\c2ccncc2)NC(=O)c2ccccc2)cc1	n	n	n	n	n	n
C=C(CC)C(=O)c1ccc(OCC(=O)O)c(Cl)c1Cl	n	n	n	n	n	78
C/C(=N\NC(=O)c1nnn(-c2nonc2N)c1C(C)C)c1ccc2ccccc2c1	n	n	n	n	n	n
SMILES	HTR5A ag	OPRM1-OPRD1 inv	PolyA inhibitor	MOR-DOR ag	HTR5A inv ag	NALP1 yeast inh
CN1CCN(c2nc(-c3cccc([N+](=O)[O-])c3)nc3ccccc23)CC1	n	n	n	n	n	39
CN(Cc1ccc2c(c1)OCCO2)C(=O)CSc1ncnc2sccc12	n	n	x	n	n	x
Cc1cccc(-n2c(CNC(=O)c3ccc(S(=O)(=O)N(C)C)cc3)nnc2SCC(=O)Nc2ccc(F)cc2)c1	n	n	n	n	n	n
O=C(O)/C=C1\NC(=O)c2ccccc21	n	n	n	n	n	n
O=C(O)CSCC(=O)N1CCN(c2ccnc3cc(Cl)ccc23)CC1	11.1	n	n	n	n	n
C/C(=N/NS(=O)(=O)c1cccc([N+](=O)[O-])c1)c1c[nH]c2ccccc12	n	n	n	n	n	n
O=C(Nc1ccccc1N1CCCC1)C1CCCO1 (stereo unspecified)	n	n	x	n	n	x
Nc1ccc(N(CCO)CCO)cc1	12	n	n	n	n	n
Cc1nc(C)c(/C(O)=C/c2nc3ccccc3oc2=O)s1	n	n	n	n	n	61
COc1cc(NC(=O)C(C)Oc2ccccc2)ccc1NC(=O)COc1ccccc1 (stereo unspecified)	n	n	n	n	n	n
CCOC(=O)Nc1sc(C)c(C)c1C(=O)OCC	13	n	n	n	n	n
c1ccc(-c2cnn3nnnc3n2)cc1	12.4	n	n	n	n	n
CC1Cc2cc(S(=O)(=O)CCC(=O)NCc3ccco3)ccc2N1C(=O)C1CC1 (stereo unspecified)	n	n	n	n	n	n
COc1ccccc1C1CCN(C(=O)c2cnn(-c3ccccc3)c2C)CC1	12	n	n	n	n	n
O=c1[nH][nH]c(-c2ccccc2O)c1C(C[N+](=O)[O-])c1ccc(Br)cc1 (stereo unspecified)	n	n	n	n	n	102
CC(=O)n1c2ccccc2c2nc3ccccc3nc21	n	n	n	n	n	30
CCOC(=O)/C(=C\c1ccc(Cl)cc1)c1nc2sc(C)c(C)c2c(=O)[nH]1	n	n	n	n	n	44
OCCCCNCc1ccc(OCc2ccccc2Cl)cc1	n	n	n	n	n	n
O=C(Cn1nnc(-c2ccncc2)n1)N(C1CCCCC1)C1CCCCC1	n	n	x	n	n	n
Cc1ccc(S(=O)(=O)NNC(=O)Nc2cccc(C)c2C)c(C)c1	n	n	n	n	n	n
COC(=O)C(NS(=O)(=O)c1ccc(NC(C)=O)cc1)C(C)C (stereo unspecified)	n	n	n	n	n	n
CCOc1ccc(-n2c(C)nc3cc(C(=O)NCCN4CCOCC4)ccc32)cc1	n	n	n	n	n	n
O=S(=O)(/N=C(/Nc1cccnc1)c1ccccc1)c1ccc(F)cc1F	14	n	x	n	n	x
O=C(CSCc1ccc(F)cc1)NCc1ccc(F)cc1	n	n	n	n	n	28
S=c1sc2c(N3CCN(Cc4ccccc4)CC3)ncnc2n1-c1ccccc1	n	n	n	n	n	n
COc1cccc(-c2cc(C(=O)NCc3ccco3)no2)c1	n	n	n	n	n	29
COc1ccc(Nc2nnc(SCc3cc([N+](=O)[O-])cc4c3OCOC4)s2)cc1	n	n	n	n	n	44
CCOc1ccccc1NC(=O)CCC(=O)Nc1ccccc1OCC	n	n	n	n	n	n
O=C1N/C(=C\c2ccc(O)cc2)C(=O)c2ccccc21	12	n	n	n	n	n
CC(C)(C=O)C1=CC(=O)c2ccccc2C1=O	n	n	x	n	n	48
